# Source: PubChem BioAssay AID624300 (Southern Research Specialized Biocontainment Screening …, 2012)
# In all, about 2,400 compounds went through this assay and about 360 (15%) were called active.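 The calls were made as follows: active = viability falls under 70% at one or more tested concentrations, taken as toxicity; inactive = viability stays over 70% at every dose.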 Not all results are given here. Entries with a potency or affinity are not part of this list.
# Assay: viability loss in HeLa cells – cytotoxicity control for MgcRacGAP inhibitor project, dose response (AID 624300)
# Conditions: CellTiter-Glo luminescence, 24 h; series mostly up to 100 µM
row,SMILES,outcome
1,Cc1ncc(CO)c(/C=N/Nc2ccc(C(F)(F)F)cn2)c1O,inactive
2,CCOc1cc(/C=N/NC(=O)CCCC(=O)NC2CCCCC2)ccc1O,inactive
3,COc1cc(/C=C/C(=O)OCC(=O)N2CCN(S(=O)(=O)c3ccc(C)cc3C)CC2)ccc1O,inactive
4,CCOc1cc(/C=C2\CN(CC)C/C(=C\c3ccc(O)c(OCC)c3)C2=O)ccc1O,inactive
5,CCN(CC)CCC(=O)N1C/C(=C/c2ccccc2)C(=O)/C(=C\c2ccccc2)C1,inactive
6,CC(C)c1ccc(CNc2ccc(N3CCOCC3)cc2)cc1,inactive
7,CC1CCN(S(=O)(=O)c2ccc3c(c2)C(Cl)(Cl)C(=O)N3)CC1,inactive
8,CCOc1cc(/C=C2\CN(C)C/C(=C\c3ccc(O)c(OCC)c3)C2=O)ccc1O,inactive
9,CCOc1cc(CNc2ccc3[nH]c(=O)[nH]c3c2)ccc1OCC(=O)NC(C)(C)C,inactive
10,O=C1CSC(=Nc2ccc(O)cc2)N1,inactive
11,CCN(CC)S(=O)(=O)c1cccc(-c2n[nH]c(=S)n2/N=C/c2ccc(C(=O)OC)cc2)c1,inactive
12,c1cc2c(cc1NC1CCCCCC1)OCO2,inactive
13,CC(=O)N1CCC(=NNC(=O)c2cc3ccccc3cc2O)CC1,inactive
14,C/C(=N\Nc1ccc([N+](=O)[O-])cc1)c1ccc(N)cc1,inactive
15,COc1cccc(NC2=C(C#N)C(=O)NC(c3cccc(OC)c3O)S2)c1 (stereo unspecified),inactive
16,COc1ccc(NCc2cc(=O)[nH]c3ccccc23)cc1,inactive
17,Cn1c(=O)c2ccccc2n2c(=S)[nH]nc12,inactive
18,CC(OC(=O)CCN=C1NS(=O)(=O)c2ccccc21)C(=O)Nc1ccc(N(C)C)cc1 (stereo unspecified),inactive
19,CCNC(=S)Nc1cc2oc3ccccc3c2cc1OC,inactive
20,COc1cc2c(cc1NC(=S)Nc1cccc3ccccc13)oc1ccccc12,inactive
21,CC(=O)Nc1ccc(N=Nc2ccc(O)cc2)cc1,inactive
22,CCN(C=NC1=NN(c2cccc(C(F)(F)F)c2)CC1)CC,inactive
23,O=C(Cn1sc2ccccc2c1=O)Nc1ccc(F)cc1,inactive
24,Cc1ccc(-n2sc3ccccc3c2=O)cc1,inactive

row,SMILES,outcome
1,O=C(Cn1sc2ccccc2c1=O)Nc1ccccc1,inactive
2,COc1ccc(N2CCN(c3ncccn3)CC2)cc1,inactive
3,S=C(NCc1ccco1)NCc1ccco1,inactive
4,COc1cc(CN2CCC(C(=O)N3CCCC(C)C3)CC2)cc(Br)c1O (stereo unspecified),inactive
5,O=C(NC(=S)Nc1ccc(O)cc1)C1CCCC1,inactive
6,COc1cc(/C=N/N=C2/SCC(=O)N2c2ccc(O)cc2)ccc1O,inactive
7,CN(C)c1ccc(NC(=O)CCN2C(=O)c3cccc([N+](=O)[O-])c3C2=O)cc1,inactive
8,COc1cccc(Nc2ccc(N3CCCCC3)cc2)c1OC,inactive
9,C=CCNC(=S)N1CCN(Cc2ccc3c(c2)OCO3)CC1,inactive
10,CCOc1ccc(C2NC(=O)C(C#N)=C(S)N2c2ccc(C)cc2)cc1OC (stereo unspecified),inactive
11,COc1ccc(NC(=O)Nc2ccc(N(C)C)cc2)cc1,inactive
12,CN(CCCCCCN(C)Cc1ccccc1O)Cc1ccccc1O,inactive
13,CCCc1c(C)[nH]c2ccc(C(=O)O)cc2c1=S,inactive
14,Nc1nc(Sc2ccc([N+](=O)[O-])c3nonc23)c2[nH]cnc2n1,inactive
15,CCOC(=O)c1c(/N=C/C2=C(O)CCCC2=O)sc(C)c1C,inactive
16,O=C(O)c1cccc(-n2sc3ccccc3c2=O)c1,inactive
17,Clc1ccccc1-c1nc(/C=N/N2CCOCC2)c2ccccn12,inactive
18,O=C(CN1CCc2ccccc2C1)Nc1ccccc1C(F)(F)F,inactive
19,O=C(N/N=C/c1ccc(O)cc1)c1csc2c1CCCC2,inactive
20,Oc1ccc(-c2nccs2)cc1,inactive
21,CCN=c1scc(C)n1/N=C/c1cc(Br)c(O)c(OC)c1,inactive
22,Cc1cc(=O)[nH]c2c(N=Nc3ccc(O)cc3)c(N)nn12,inactive
23,CC1(C)CC(=O)C2=C(C1)Nc1ccccc1S2,inactive
24,COc1cccc(/C=N/n2c(-c3n[nH]c4c3CCC4)n[nH]c2=S)c1O,inactive

row,SMILES,outcome
1,O=C1CCC(C2CCc3cc(O)ccc3C2)C1 (stereo unspecified),inactive
2,CCOc1ccccc1CN1CCC(N2CCOCC2)CC1,inactive
3,CC(C)CC(=O)N1CCN(Cc2cccc([N+](=O)[O-])c2)CC1,inactive
4,CCOc1cc(/C=N/NC(=O)CCc2n[nH]c(=O)[nH]c2=O)ccc1O,inactive
5,COc1ccc(-c2cn[nH]c2-c2ccc(O)cc2O)cc1OC,inactive
6,S=c1[nH]nc(-c2cccnc2)n1/N=C/c1cccs1,inactive
7,COc1cc2cc(-c3ccc(O)cc3O)nc(C)c2cc1OC,inactive
8,Oc1ccc(-c2csc(-c3cccnc3)n2)cc1O,inactive
9,COc1ccc(C2NC(=O)C(C#N)=C(S)N2c2ccc(C)cc2)cc1OC (stereo unspecified),inactive
10,N#CC1(Nc2ccc(-c3ccc(NC4(C#N)CCCC4)cc3)cc2)CCCC1,inactive
11,Nc1ccc(N2CCCCC2)c(Cl)c1,inactive
12,Cc1cccc(NC2=C(C#N)C(=O)NC3(CCCC3)S2)c1,inactive
13,COC(=O)C1=C(C)N(CC2CCCO2)C(=O)/C1=C\c1ccc(O)cc1 (stereo unspecified),inactive
14,CCOc1cc(/C=C2/N=C(C)C(C(=O)OC)=C2O)ccc1O,inactive
15,COc1cc(-c2nc3ccccn3c2/N=C/c2cc(OC)c(O)cc2Cl)ccc1O,inactive
16,COc1cc(-c2nc3cnccn3c2Nc2c(C)cccc2C)ccc1O,inactive
17,Cc1ccccc1CN(C)CCc1ccccn1,inactive
18,Cc1nc(S/C(=C\c2ccc(-c3ccc(C(=O)O)c(Cl)c3)o2)C(=O)O)n[nH]1,inactive
19,O=C1c2ccccc2C(=O)C1c1ccc(O)cc1,inactive
20,Cc1ccc(S(=O)(=O)Nc2ccc(N(C)C)cc2)cc1,inactive
21,Cc1ccc(S(=O)(=O)/N=S(/c2ccccc2)C(C)C)cc1 (stereo unspecified),inactive
22,Oc1ccc(N=Nc2ccccc2)cc1,inactive
23,COc1cc2c(cc1OC)C(c1cc(Br)c(OC)c(OC)c1)CC(=O)N2 (stereo unspecified),inactive
24,CN(C)c1ccc(NC(=O)c2cccc(N3C(=O)C4C5C=CC(C5)C4C3=O)c2)cc1 (stereo unspecified),inactive

row,SMILES,outcome
1,CC(C(=O)NC(=O)NC1CCCCC1)N1CCN(c2ccc(O)cc2)CC1 (stereo unspecified),inactive
2,COc1ccc(N[C@@H]2CCN3C(=O)c4ccccc4[C@@H]3C[C@H]2O)cc1,inactive
3,N#CC1=C(S)N(c2ccccc2)C(c2ccc(-c3cccc(Cl)c3)o2)NC1=O (stereo unspecified),inactive
4,COc1ccccc1N1CCN(CCCOc2ccc(F)cc2)CC1,inactive
5,Cc1cccc(-c2n[nH]c(=S)n2/N=C/c2ccco2)c1,inactive
6,CCOc1cc(CNc2ccc3c(c2)OCCO3)cc(Br)c1OCC(N)=O,inactive
7,CCOc1cc(CNc2ccc(N3CCOCC3)cc2)cc(Br)c1OCC,inactive
8,COc1cc(CNc2ccc(N3CCOCC3)cc2)cc(Br)c1OC,inactive
9,COc1ccc(CNc2ccc(N3CCN(C(C)=O)CC3)cc2)cc1OC,inactive
10,O=C(Cn1cnc([N+](=O)[O-])n1)N/N=C/c1ccc(O)cc1O,inactive
11,O=S(=O)(c1ccccc1)N1N=C(c2ccc(O)cc2)CC1c1ccco1 (stereo unspecified),inactive
12,CN(C)c1ccc(NC(=O)c2ccc3nsnc3c2)cc1,inactive
13,O=C(c1ccccc1)N1CCN(C2CCCCC2)CC1,inactive
14,COc1ccc(/C=N/n2c(-c3n[nH]c4c3CCC4)n[nH]c2=S)c(OC)c1OC,inactive
15,Nc1n[nH]c(N)c1N=Nc1ccc2c(c1)OCO2,inactive
16,O=C(CSc1ccc2ccccc2c1)N1CCN(c2ccc(O)cc2)CC1,inactive
17,Oc1ccc(NC(=S)Nc2ccc(F)cc2)cc1,inactive
18,Oc1ccc(NC(=S)N=Nc2c(O)[nH]c3ccccc23)cc1,inactive
19,Oc1ccc(N2CCN(Cc3cc4c(cc3Br)OCCO4)CC2)cc1,inactive
20,CC1CCN(CC(=O)Nc2ccc(S(=O)(=O)NC3CC3)cc2)CC1,inactive
21,Cc1ccc(NC(=O)NC(=O)CN2CCN(c3ccc(O)cc3)CC2)c(C)c1,inactive
22,CN(c1ccc(O)cc1)c1nc(-c2cccs2)cs1,inactive
23,COc1ccc(CNC(=O)CN(C)Cc2ccc(C(C)(C)C)cc2)cc1,inactive
24,CN1CCN(C=NC2=NN(c3cccc(C(F)(F)F)c3)CC2)CC1,inactive

row,SMILES,outcome
1,CCOC(=O)c1[nH]c(=S)n(Cc2ccccc2)c1C(=O)OCC,inactive
2,CN(C)c1ccc(NC(=O)COC(=O)c2ccc3c(c2)OCO3)cc1,inactive
3,COC(=O)C1CCN(C(=O)COC(=O)/C=C/c2ccc(O)c(OC)c2)CC1,inactive
4,CSc1nc(/C=C2\C=Nc3ccccc32)c(O)n1C,inactive
5,CCOC(=O)C1CCCN(C(=S)Nc2ccc(Nc3ccccc3)cc2)C1 (stereo unspecified),inactive
6,COc1ccc(-n2cnc(=S)[nH]c2=S)cc1,inactive
7,CN(C)c1ccc(-n2cccc2/C=C/[N+](=O)[O-])cc1,inactive
8,COc1ccc(NC2CCCN(C(=O)c3ccccc3-c3ncc[nH]3)C2)cc1 (stereo unspecified),inactive
9,CCN1CCN(CCOc2cccc(Cl)c2Cl)CC1,inactive
10,COc1ccc(NC(=O)c2cc3ccc(O)cc3o/c2=N\O)cc1,inactive
11,Cc1sc2ncnc(Nc3ccc(O)cc3)c2c1C,inactive
12,CCN(CC)S(=O)(=O)c1cccc(C(=O)N/N=C/c2ccc(OC)c(O)c2)c1,inactive
13,Cc1c(O)ccc2c3c(c(=O)oc12)CCCC3,inactive
14,Cc1ccc2c(c1)C(C)CC(C)(C)N2C(=O)CN1CCN(C)CC1 (stereo unspecified),inactive
15,O=c1c(-c2ccccc2Cl)c[nH]n1-c1ccccc1,inactive
16,O=c1c(-c2cccc(Cl)c2)c[nH]n1-c1ccccc1,inactive
17,Cc1ccc(OC(=O)CCC(=O)Nc2ccc(C)c(C)c2)cc1,inactive
18,COc1cc(/C=C/C(=O)OCC(=O)NC(=O)NC(C)C)ccc1O,inactive
19,COc1ccc(N2CCN(C(=O)CCCn3nnnc3CN3CCOCC3)C(C)C2)cc1 (stereo unspecified),inactive
20,O=C1/C(=C\c2ccc(O)cc2)SC(=S)N1/N=C/c1ccc(O)cc1,inactive
